Experiment [1] addresses Protein-arginine deiminase type-4 (Homo sapiens) (UniProt Q9UM07). Briefly: protein arginine deiminase 4 blockade, retest – biochemical, fluorescence polarization, confirmation (AID 488796;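 active = mean inhibition across replicates above the hit cutoff set by the earlier primary screen, cut at about 15% in these data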;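 note: inhibitors block active-site labeling by the probe so polarization falls; 0% = PAD4 with probe and DMSO and 100% = probe without PAD4 enzyme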). The conditions noted are these: recombinant PAD4, RCA probe fluorescence polarization; at 6.36 µM; active compounds read high.
For experiment [2], the target named is Serine protease HTRA1 (Homo sapiens) (UniProt Q92743). Briefly: confirming inhibition of human HTRA1 – biochemical, fluorescence polarization, confirmation (AID 540248;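 active = mean inhibition over three repeats above a set limit taken from the earlier primary screen, cut at about 37% in these data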;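 note: 0% = HTRA1 with DMSO and 100% = wells lacking HTRA1; inhibitors block probe binding so polarization drops and inhibition rises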). The conditions noted are these: recombinant HTRA1, FP-rhodamine activity-based probe, at 5.96 µM, active compounds read high. For orientation: In fluorescence polarisation assays a small probe gives low polarisation when free and higher when bound to something large.

A short description of experiment [3]: BSA probe fluorescence interference – biochemical, TAMRA-labeled BSA, counter-screen for TCR-CD3 interaction inhibitor project (AID 652035; in the data active = inhibition above about 23%;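 note: 0% = buffer low control and 100% = reference high control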). The conditions noted are these: TAMRA-labeled BSA probe fluorescence counterscreen; at 9.4 µM; active compounds read high. (In general: Counterscreens check selectivity or assay interference.)
The subject of experiment [4] is T-cell receptor (TCR)-CD3 interaction, human. Briefly: blockers of TCR binding to CD3 – biochemical, fluorescence, TAMRA-labeled TCR probe, confirmation (AID 652036; in the data active = inhibition above about 19%). The conditions noted are these: TAMRA-labeled TCR probe fluorescence binding assay; at 9.4 µM; active compounds read high.
The target in experiment [5] is (Lyso)-N-acylphosphatidylethanolamine lipase (Mus musculus) (UniProt Q8VD66). Briefly: mouse ABHD4 hydrolase blockers, triplicate – biochemical, fluorescence polarization, confirmation (AID 720658;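 active = mean inhibition across replicates above the hit cutoff set in the primary screen, cut at about 30% in these data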;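 note: 0% = wild-type ABHD4 with DMSO and 100% = catalytically dead S159A mutant with DMSO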). The conditions noted are these: purified mABHD4, FP-Rh probe fluorescence polarization; at 8.92 µM; active compounds read high.
For experiment [6], the target named is Platelet-activating factor acetylhydrolase (Homo sapiens) (UniProt Q13093). Briefly: inhibition of plasma PAF acetylhydrolase – biochemical, fluorescence polarization, human, confirmation (AID 463230;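 active = mean inhibition of the triplicate above the hit cutoff set for the earlier primary screen, cut at about 25% in these data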;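 note: 0% = enzyme with DMSO and 100% = wells lacking pPAFAH enzyme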). The conditions noted are these: recombinant pPAFAH, FP-Rh probe fluorescence polarization; at 3.39 µM; active compounds read high.
The subject of experiment [7] is DAF-12 nuclear receptor (Heterodera glycines), GAL4-LBD fusion. Briefly: hgDAF-12 GAL4 fusion reporter activation, retest – cell-based, luminescence, HEK293, GAL4-LBD fusion, confirmation (AID 743050;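 active = mean activation over triplicate wells above the hit cutoff derived from the earlier primary screen, cut at about 11% in these data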;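 note: 0% = DMSO low control and 100% = 2 mM sodium butyrate high control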). The conditions noted are these: HEK293 GAL4-hgDAF12 luciferase reporter, agonist mode; at 6.8 µM; active compounds read high; percent of butyrate response. In general terms: A reporter such as luciferase makes a cellular process visible.

Experiment [8] deals with Oxysterols receptor LXR-beta (Homo sapiens) (UniProt P55055). Briefly: nonspecific reporter activation via LXR – cell-based, luminescence, HEK293, H. glycines campaign, counter-screen for hgDAF-12 agonist project, confirmation (AID 743051;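 active = mean activation of the triplicate above a set limit carried over from the primary screen, none filed active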). The conditions noted are these: HEK293 Gal4-LXR luciferase reporter, 24 h; at 6.8 µM; active compounds read high.
The nature of experiment [9]: reduced OD of T4-infected AddAB+ E. coli – absorbance, E. coli V3065, T4 phage, triplicate, AddAB inhibitor project, confirmation (AID 488942).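 Note: higher means less bacterial growth since AddAB block lets phage replicate.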 The conditions noted are these: E. coli V3065 expressing H. pylori AddAB, at 11.9 µM, active compounds read high, T4 phage with gene 2 nonsense mutations.
The nature of experiment [10]: reduced OD of phage-infected RecBCD+ V66 E. coli – absorbance, mutant T4 phage, counter-screen for AddAB inhibitor project (AID 488955;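 active = mean inhibition above the mean of solvent-only control wells plus 3 SD, cut at about 4% in these data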;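 note: optical density read after an 18 h incubation at 37 °C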). The conditions noted are these: OD growth, at 11.9 µM, active compounds read high.
The nature of experiment [11]: bacterial growth inhibitors – absorbance, counter-screen for AddAB inhibitor project, confirmation (AID 488956; in the data active = inhibition above about 25%). The conditions noted are these: bacterial viability, absorbance (AddAB counterscreen); at 11.9 µM; active compounds read high.
The target of experiment [12] is Platelet-activating factor acetylhydrolase IB subunit alpha1 (Homo sapiens) (UniProt Q15102). Briefly: inhibition of PAF acetylhydrolase 1B subunit 3 – biochemical, fluorescence polarization, human, confirmation (AID 493032;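 active = average inhibition over triplicate runs above the hit cutoff set in the earlier primary screen, cut at about 25% in these data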;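 note: 0% = enzyme with DMSO and 100% = wells lacking PAFAH1B3 protein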). The conditions noted are these: recombinant PAFAH1B3, FP-Rh activity-based probe, at 3.39 µM, active compounds read high.
Experiment [13] can be described thus: reduced OD of V66 E. coli with T4 gene 2 phage – absorbance, RecBCD inhibitor project, confirmation (AID 651982;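 active = mean inhibition over triplicates exceeding the hit threshold derived in the original primary screen, cut at about 11% in these data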). The conditions noted are these: E. coli V66 + T4 2- phage, growth OD; at 11.9 µM; active compounds read high.
A short description of experiment [14]: bacterial growth inhibition – absorbance, high throughput, counter-screen for RecBCD inhibitor project (AID 651983; in the data active = inhibition above about 20%;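 note: E. coli strain V66 grown with compound alone and no phage infection; 0% = bacteria with DMSO vehicle only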). The conditions noted are these: E. coli viability, absorbance (OD) growth; at 11.9 µM; active compounds read high.
The nature of experiment [15]: reduced optical density, T4-challenged addAB+ bacteria – absorbance, E. coli V3065, T4 phage, counter-screen for RecBCD inhibitor project, confirmation (AID 651984;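 active = mean inhibition above the solvent-only control wells' mean plus 3 SD, cut at about 22% in these data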;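 note: higher means less bacterial growth from phage killing when AddAB is blocked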). The conditions noted are these: E. coli expressing H. pylori AddAB + T4 phage, OD growth; at 11.9 µM; active compounds read high; gene 2 mutant T4, recBCD-deleted host.
The nature of experiment [16]: StAR promoter reporter inhibitors, counter-screen for LRH-1 inverse agonist project, cell-based, luminescence, high throughput (AID 651611; in the data active = inhibition above about 28%). The conditions noted are these: StAR promoter luciferase reporter counterscreen, at 3.6 µM, active compounds read high.
Experiment [17] addresses Nuclear receptor subfamily 5 group A member 2 (Homo sapiens) (UniProt O00482). Briefly: NR5A2 activity suppression in reporter cells – cell-based, luminescence, confirmation (AID 651613; in the data active = inhibition above about 42%;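 note: HEK293T cells co-transfected with LRH-1 and StAR promoter luciferase reporter; 0% = vehicle wells and 100% = parental cells lacking receptor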). The conditions noted are these: cell-based LRH-1 luciferase reporter, inverse agonism; at 3.6 µM; active compounds read high.
In experiment [18] the target is Steroidogenic factor 1 (Homo sapiens) (UniProt Q13285). Briefly: inverse agonism at SF1 nuclear receptor – cell-based, luminescence, high throughput, counter-screen for LRH-1 inverse agonist project (AID 651614; in the data active = inhibition above about 44%;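 note: cells cotransfected with StAR promoter reporter and SF1 expression vector; 0% = vehicle on cells with receptor and 100% = vehicle on cells lacking receptor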). The conditions noted are these: cell-based SF1 luciferase reporter, at 3.6 µM, active compounds read high.
Experiment [19] in a line: compounds suppressing VP16-driven luciferase signal – cell-based, luminescence, high throughput, counter-screen for LRH-1 inverse agonist project (AID 651615; in the data active = inhibition above about 33%). The conditions noted are these: Gal4-VP16 luciferase reporter cells, at 3.6 µM, active compounds read high.

Molecules are shown by their SMILES. Unmarked numbers belong to inactive results. Some of the results follow. Active and inactive are the calls of the source.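 Rule for the calls, unless noted: active = mean inhibition above a set limit taken from the earlier primary screen (cut at about 13% in these data); inactive = the rest.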

Sequence of (Lyso)-N-acylphosphatidylethanolamine lipase (Mus musculus) (Q8VD66 whole entry, looked up): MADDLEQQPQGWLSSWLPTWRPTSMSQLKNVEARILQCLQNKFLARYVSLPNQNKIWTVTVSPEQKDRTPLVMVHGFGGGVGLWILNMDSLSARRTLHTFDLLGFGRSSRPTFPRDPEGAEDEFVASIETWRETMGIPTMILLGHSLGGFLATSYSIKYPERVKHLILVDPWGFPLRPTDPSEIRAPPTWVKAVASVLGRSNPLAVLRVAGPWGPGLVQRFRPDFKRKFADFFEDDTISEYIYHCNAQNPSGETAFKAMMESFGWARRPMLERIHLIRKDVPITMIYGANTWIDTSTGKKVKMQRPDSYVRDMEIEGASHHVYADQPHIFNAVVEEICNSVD
Sequence of Protein-arginine deiminase type-4 (Homo sapiens) (Q9UM07 whole entry, looked up): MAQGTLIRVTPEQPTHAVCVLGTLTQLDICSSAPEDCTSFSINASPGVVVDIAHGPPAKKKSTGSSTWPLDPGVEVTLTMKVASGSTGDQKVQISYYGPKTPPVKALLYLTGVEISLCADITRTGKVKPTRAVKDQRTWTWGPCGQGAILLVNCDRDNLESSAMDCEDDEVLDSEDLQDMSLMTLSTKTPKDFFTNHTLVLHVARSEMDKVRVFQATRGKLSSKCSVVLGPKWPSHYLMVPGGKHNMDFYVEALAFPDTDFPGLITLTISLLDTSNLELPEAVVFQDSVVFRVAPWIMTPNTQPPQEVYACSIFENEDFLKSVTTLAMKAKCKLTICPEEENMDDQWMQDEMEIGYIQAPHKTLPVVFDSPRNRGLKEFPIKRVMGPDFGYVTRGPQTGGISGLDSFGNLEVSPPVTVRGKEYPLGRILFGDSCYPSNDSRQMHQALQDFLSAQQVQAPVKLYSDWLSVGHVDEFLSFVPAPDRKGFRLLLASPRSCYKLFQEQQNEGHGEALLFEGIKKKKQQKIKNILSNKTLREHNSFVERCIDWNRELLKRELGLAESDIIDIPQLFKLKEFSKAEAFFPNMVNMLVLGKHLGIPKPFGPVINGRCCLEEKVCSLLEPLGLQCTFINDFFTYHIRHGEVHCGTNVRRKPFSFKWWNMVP
Sequence of Platelet-activating factor acetylhydrolase IB subunit alpha1 (Homo sapiens) (Q15102 whole entry, looked up): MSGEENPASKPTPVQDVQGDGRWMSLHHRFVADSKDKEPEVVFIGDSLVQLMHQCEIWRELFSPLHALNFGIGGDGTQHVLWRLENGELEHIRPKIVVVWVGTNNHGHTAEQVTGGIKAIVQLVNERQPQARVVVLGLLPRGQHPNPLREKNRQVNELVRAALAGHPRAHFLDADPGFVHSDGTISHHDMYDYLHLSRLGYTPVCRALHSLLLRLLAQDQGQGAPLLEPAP
Sequence of Platelet-activating factor acetylhydrolase (Homo sapiens) (Q13093 whole entry, looked up, the tested form may be a part): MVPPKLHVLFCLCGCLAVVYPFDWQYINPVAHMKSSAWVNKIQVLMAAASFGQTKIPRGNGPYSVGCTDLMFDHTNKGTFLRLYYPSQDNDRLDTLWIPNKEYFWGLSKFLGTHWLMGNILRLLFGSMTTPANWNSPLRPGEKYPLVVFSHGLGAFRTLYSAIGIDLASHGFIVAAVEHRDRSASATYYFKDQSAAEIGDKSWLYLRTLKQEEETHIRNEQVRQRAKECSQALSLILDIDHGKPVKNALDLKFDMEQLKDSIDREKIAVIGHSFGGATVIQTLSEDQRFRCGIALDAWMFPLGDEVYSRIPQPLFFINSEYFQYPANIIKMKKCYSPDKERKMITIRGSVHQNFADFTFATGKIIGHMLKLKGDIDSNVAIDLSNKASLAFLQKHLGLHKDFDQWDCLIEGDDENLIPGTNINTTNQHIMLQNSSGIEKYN
Sequence of Oxysterols receptor LXR-beta (Homo sapiens) (P55055 whole entry, looked up, the tested form may be a part): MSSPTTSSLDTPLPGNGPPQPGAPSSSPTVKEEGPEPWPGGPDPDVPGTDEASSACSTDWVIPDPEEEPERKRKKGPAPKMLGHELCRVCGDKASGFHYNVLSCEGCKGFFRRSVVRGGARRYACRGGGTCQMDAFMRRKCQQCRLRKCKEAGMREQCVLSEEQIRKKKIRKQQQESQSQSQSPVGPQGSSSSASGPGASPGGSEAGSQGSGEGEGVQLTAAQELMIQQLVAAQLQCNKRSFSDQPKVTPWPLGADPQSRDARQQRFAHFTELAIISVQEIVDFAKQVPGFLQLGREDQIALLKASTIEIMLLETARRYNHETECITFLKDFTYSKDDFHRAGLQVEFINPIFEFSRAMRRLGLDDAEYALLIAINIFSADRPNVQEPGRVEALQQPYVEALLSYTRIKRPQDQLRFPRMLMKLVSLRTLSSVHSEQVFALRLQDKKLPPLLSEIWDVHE
Sequence of Steroidogenic factor 1 (Homo sapiens) (Q13285 whole entry, looked up, the tested form may be a part): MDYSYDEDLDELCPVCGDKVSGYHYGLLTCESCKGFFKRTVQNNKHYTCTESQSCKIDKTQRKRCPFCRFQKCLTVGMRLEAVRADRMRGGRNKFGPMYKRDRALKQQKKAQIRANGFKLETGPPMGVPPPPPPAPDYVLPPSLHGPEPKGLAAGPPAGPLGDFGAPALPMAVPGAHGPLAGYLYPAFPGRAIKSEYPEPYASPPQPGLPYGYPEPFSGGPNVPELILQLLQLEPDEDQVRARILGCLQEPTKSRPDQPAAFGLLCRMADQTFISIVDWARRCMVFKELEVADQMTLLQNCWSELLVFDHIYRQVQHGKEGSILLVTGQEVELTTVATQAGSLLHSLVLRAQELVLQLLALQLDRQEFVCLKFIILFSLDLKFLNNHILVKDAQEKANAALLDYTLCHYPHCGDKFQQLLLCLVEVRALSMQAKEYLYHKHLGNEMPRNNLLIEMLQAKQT
Sequence of Nuclear receptor subfamily 5 group A member 2 (Homo sapiens) (O00482 whole entry, looked up): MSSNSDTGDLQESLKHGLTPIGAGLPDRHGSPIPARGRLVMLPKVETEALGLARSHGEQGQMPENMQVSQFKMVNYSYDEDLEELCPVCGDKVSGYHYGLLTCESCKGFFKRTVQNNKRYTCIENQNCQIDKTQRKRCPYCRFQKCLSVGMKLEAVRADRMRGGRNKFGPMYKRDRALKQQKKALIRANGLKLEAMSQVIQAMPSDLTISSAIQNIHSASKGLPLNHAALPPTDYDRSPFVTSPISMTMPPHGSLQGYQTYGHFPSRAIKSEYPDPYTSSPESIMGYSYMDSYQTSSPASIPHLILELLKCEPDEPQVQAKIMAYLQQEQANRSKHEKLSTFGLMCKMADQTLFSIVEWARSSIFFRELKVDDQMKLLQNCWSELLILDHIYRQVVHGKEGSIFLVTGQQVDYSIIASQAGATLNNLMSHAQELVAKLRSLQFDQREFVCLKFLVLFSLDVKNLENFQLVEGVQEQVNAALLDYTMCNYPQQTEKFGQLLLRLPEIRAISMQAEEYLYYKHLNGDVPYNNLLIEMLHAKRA

Take `CNC(=S)NNC(=O)c1oc2nc(-c3ccccc3)cc(-c3ccco3)c2c1N`: the inhibition in experiment [1] was 2%; in experiment [2] it was 11.5%; in experiment [3] it was -11.2%; in experiment [4] it was 30.5% (active); in experiment [5] it was 17.5%.

On to `CCC(=O)Nc1sc(C(=O)Nc2ccccc2)c(C)c1C(=O)OC`, for which the inhibition in [6] is 4.86%. For the same molecule, the values for the activation in [7] and in [8] were 9.78% and 0.28%, respectively.

Take `CCc1nnc(SCc2cccc(F)c2)nc1CC`: in experiment [1], the inhibition is -0.68%.

On to `CCOC(=O)N1CCC(c2cc(=O)n(-c3ccccc3)[nH]2)CC1`, for which the inhibition in experiment [1] was -0.34%.

With `CCc1ccccc1NC(=S)Nc1cc(OC)c(NC(=O)C(C)C)cc1OC`, the inhibition in experiment [1] is 1.96%; in experiment [5], -9.17%.

Consider `O=C(NCCCO)c1cc2c([nH]c3ccccc32)c(-c2ccc(F)cc2)n1`, for which, in [1], the inhibition was 22.4% (active).

In the case of `COc1cccc(NC(=O)C2c3cc(OC)c(OC)cc3C(=O)N(C)C2c2cccnc2)c1` (centres undefined), the inhibition in experiment [1] was 8.92%.

On to `COc1cccc2c(C)c(C(=O)O)[nH]c12`, for which the results for the inhibition in experiment [6] and in experiment [5] were 33% (active) and 34.5% (active), respectively.

As to `CN1C(=O)c2cccc3c(N)ccc(c23)C1=O`, the inhibition in experiment [1] was 17.1% (active); in experiment [5], 31.5% (active).

As to `CC(C)(C)NC(=O)COC(=O)c1cc(Cl)ccc1[N+](=O)[O-]`, the inhibition in [9] is -4.38%; in experiment [10] it was 0.98%; in experiment [11] it was -3.45%.

For `COc1ccc(C(=O)COC(=O)c2ccc([N+](=O)[O-])s2)cc1OC`, the inhibition in experiment [12] was 13.3%.

With `Cc1cccc(N=C2NC(=O)/C(=C/c3cn(C)c4ccccc34)S2)c1`, in experiment [12], the inhibition is 17.3%.

In the case of `COc1ccc(NC(=O)ON=C2c3ccccc3-c3ccccc32)cc1`, in experiment [12], the inhibition is 29% (active).

Turning to `CC1CCCN(C(=O)c2ccc3c(c2)C(=O)N(CCC2=CCCCC2)C3=O)C1` (centres undefined), the inhibition in [9] is -4.68%; in [10] it was -0.96%; in experiment [11] it was -2.15%.

Take `Cc1cccc(NC(=O)Cn2cc(C(=O)c3ccco3)c3ccccc32)c1`: the inhibition was 14.9% (active) in [9]; 10.9% (active) in experiment [10]; 11.8% in experiment [11]; 6.82% in [13]; 11.3% in [14]; 7.23% in experiment [15].

For the molecule `CN1CCN(c2cc3c(cc2F)c(=O)c(C(=O)O)cn3CCF)CC1`, the inhibition was 103% (active) in experiment [9]; 102% (active) in experiment [10]; 103% (active) in experiment [11]; 103% (active) in [13]; 103% (active) in [14]; 102% (active) in experiment [15].

In the case of `NC(=O)NC(=O)C(OC(=O)CCNS(=O)(=O)c1ccccc1)c1ccccc1` (centres undefined), in [2], the inhibition was 23.1%.

As for `COc1ccc(C2=Nn3c(nnc3-c3ccccc3OC)SC2)cc1OC1CCCC1`, the inhibition in experiment [12] was 35.2% (active).

With `CN1C(c2ccc(F)cc2)=CS/C1=C(/C#N)c1nnc2n1-c1ccccc1SC2`, the inhibition in [12] was 20.9%.

Consider `O=C1c2ccccc2NC(c2ccc(-c3cccc(Cl)c3)o2)N1O` (centres undefined), for which the inhibition is 17.5% (active) in experiment [9]; 18.4% (active) in [10]; 13.2% in experiment [11]; 13.7% (active) in experiment [13]; 16.7% in experiment [14]; 18.9% in [15].

Turning to `O=C(N/N=C/c1ccc(O)c(O)c1)C1c2ccccc2Oc2ccccc21`, the inhibition in [2] was 76.6% (active).

With `CC1=C(C(=O)OCc2ccccc2)C(c2ccco2)n2ncnc2N1` (centres undefined), the inhibition in experiment [9] was 0.55%; in [10] it was 0.26%; in [11], -3.83%.

For `O=[N+]([O-])c1ccc(N=Cc2c(O)ccc3ccccc23)cc1`, the inhibition is -0.99% in [9], -2.02% in experiment [10] and -4.22% in [11].

With `O=C(Nc1ccc(Br)cn1)c1ccc([N+](=O)[O-])o1`, the inhibition in experiment [9] is 99.3% (active); in experiment [10] it was 11.8% (active); in experiment [11], 30.2% (active); in experiment [16], 11%; in experiment [17], 54.7% (active); in [18], 55.6% (active). Moreover, the inhibition in [19] was -5.48%; in [13] it was 7.78%; in experiment [14], 9.86%; in experiment [15], 81.2% (active).

In the case of `C=CCNC(=O)c1cc(-c2ccccc2O)on1`, the inhibition was -1.87% in experiment [9], 1.86% in experiment [10] and 0.32% in experiment [11].

Take `O=C1c2ccccc2C(=O)c2c1cccc2N1CCN(Cc2ccccc2)CC1`: the inhibition in [2] was 60.1% (active).

As to `Cc1ccc(C(=O)/C=C/Nc2ccc(S(=O)(=O)Nc3onc(C)c3C)cc2)cc1`, the inhibition in [9] was 2.14%; in experiment [10], 3.94%; in experiment [11], 2.93%.

Regarding `CSC(=S)N/N=C/c1c[nH]c2ccccc12`, the inhibition is 24.2% (active) in experiment [9], 11.8% (active) in experiment [10], 29.5% (active) in experiment [11] and 33.3% in experiment [2].

Take `CCCN(CCC)C(=O)C1c2ccccc2Oc2ccccc21`: the inhibition in experiment [2] was -8.94%.

Regarding `COc1cccc(Cn2cc(/C=N/NC(=O)c3cc(O)cc(O)c3)c3ccccc32)c1`, in experiment [12], the inhibition is 17.6%.

`Cc1cc(-c2csc(N)n2)c(C)n1-c1ccccc1`: the inhibition in [2] is 28.5%.

Regarding `O=C(CSc1ccc(-c2ccccn2)nn1)Nc1ccccc1`, the inhibition in experiment [9] is 5.71%; in experiment [10], 6.8% (active); in [11], 5%; in experiment [13] it was 2.01%; in [14], 1.79%; in [15] it was 11.1%.

On to `Oc1c(CN2CCCC2)cc(COCc2ccccc2)c2cccnc12`, for which the inhibition in [2] is 80% (active).

On to `CC[C@H]1OC(=O)[C@H](C)[C@@H](O[C@H]2C[C@@](C)(OC)[C@@H](O)[C@H](C)O2)[C@H](C)[C@@H](O[C@@H]2O[C@H](C)C[C@H](N(C)C)[C@H]2O)[C@](C)(O)C[C@@H](C)[C@@H]2N[C@@H](COCCOC)O[C@H]([C@H]2C)[C@]1(C)O`, for which the inhibition in experiment [9] is 62.5% (active); in [10], 41% (active); in [11], 37.2% (active); in [13] it was 33.9% (active); in experiment [14], 34.4% (active); in experiment [15] it was 42.6% (active).

Consider `Cc1ccc(C)c(NC(=O)NNC(=O)c2ccc3ccccc3c2O)c1`, for which the inhibition in experiment [12] is 40.5% (active).

For the molecule `O=C(CN1CCN(S(=O)(=O)c2cc(Cl)ccc2Cl)CC1)c1ccc(O)c(O)c1`, in [2], the inhibition was 45.3% (active).

By inhibition is commonly meant the relative decrease from the control value, in per cent.

The values are drawn from PubChem BioAssay.
